Measurements reported in PubChem BioAssay (NCI).
Compounds without any hit were thinned out: in the full panel of roughly 83,000, 20% have a hit.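 Treatment: one concentration, 48 hours, 96-well format. Scoring: percent growth, with anything below 10 considered active.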 Activity calls are given as the source filed them.

System: BT-549 breast
Test: NCI-60 one-dose screen, 48 h (100 = growth as untreated, 0 = no growth, -100 = all killed)
Details: 10 µM unless noted
Description: Growth inhibition of the BT-549 human tumor cell line is measured as a screen for anti-cancer activity. Cells are grown in 96 well plates and exposed to the test compound for 48 hours. Compounds are tested at a single concentration, which is 10^-5 M for most compounds. The reported endpoint is percent growth (GI% or GIPRCNT), where numbers from 0 - 100% represent growth inhibition, and numbers from -100% - 0 represent cell death. For example, a value of 40 represents 60% growth inhibition. A value of 0 means no net growth occurred over the course of the experiment. A value of -40 indicates 40% of cells at the beginning of the experiment died by the end of the experiment. A value of -100 means all cells are dead at the end of the experiment.
NCI-60 Human Tumor Cell Lines Screen was performed using the standard one-dose NCI protocol, which is described in more detail at https://dtp.cancer.gov/discovery_development/nci-60/default.htm.
Compounds with GIPRCNT values below 10 were considered active. Activity score was based on GIPRCNT using the following formula: […]
Score is 0 for GIPRCNT values of 100 or above, 50 for GIPRCNT values of 0, and 100 for GIPRCNT values of -100.

Row | Compound | growth
1 | COc1cccc(-c2nn(-c3ccccc3)cc2-c2ccnc(NCCCNC(=O)Nc3ccc(Cl)c(Cl)c3)c2)c1 | 7.49% (active)
2 | O=C1/C(=C\c2c[nH]c3ccccc23)c2ccccc2N1c1c(Cl)cccc1Cl | -22.1% (active)
3 | COc1cccc(-c2nc3sccn3c2-c2ccnc(NCCNS(=O)(=O)c3cccc(F)c3)c2)c1 | -6.02% (active)
4 | CN(C)CCNc1nc2ccccc2c2c1c1c(n2Cc2ccccc2)-c2ccccc2C1=O | -86.8% (active)
5 | O=C(O)c1ccc2c(c1)CCC2 | 96.6% (inactive)
6 | Cc1nc2c(c(N3CCCc4ccccc43)n1)CCC2 | -12.1% (active)
7 | COc1cc(/C=C/C(=O)c2ccc(Nc3nc(Nc4ccc(F)cc4)nc(Nc4ccc(Cl)cc4)n3)cc2)cc(OC)c1OC | 54.8% (inactive)
8 | CC(=O)c1nc(Nc2ccc(C)cc2)sc1C | 87.1% (inactive)
9 | Cc1ccccc1NC(=O)N/C(N)=N/c1nc(C)c(C)s1 | 66.3% (inactive)
10 | CCN(CC)c1ccc(C(=O)c2ccc(N(CC)CC)cc2)cc1 | 4.9% (active)
11 | C[C@H]1[C@H]2[C@H]3CC[C@@H]4[C@@]5(C)C/C(=C/c6cccnc6)C(=O)C(C)(C)[C@@H]5CC[C@@]4(C)[C@]3(C)CC[C@]23CO[C@]1(C)[C@@H](C(=O)/C=C\c1cccnc1)C3 | -20.1% (active)
12 | S=C(Cc1ccc2c(c1)CCCC2)N1CCOCC1 | 101% (inactive)
13 | COc1ccc(-c2nc3c(N)c(CO)c(C)nc3o2)cc1 | 118% (inactive)
14 | Cn1c2c(c3ccc(Cl)c(Cl)c31)C(C#N)C1(CCNCC1)NC2=O (stereo not given) | 45% (inactive)
15 | COc1ccc(C(=NN=C(N)N)c2ccc(OC)cc2)cc1 | 30.6% (inactive)
16 | CC(C)(C)n1cc(-c2ccnc(NCCCNS(=O)(=O)c3ccccc3)c2)c(-c2ccccc2)n1 | 53.4% (inactive)
17 | COc1cc(C(=O)/C=C/c2c(C(F)(F)F)nc3sccn23)cc(OC)c1OC | -14.2% (active)
18 | Cc1ccc(NS(=O)(=O)c2ccc3c(c2)C2OCCC2C(c2ccc(C(=O)C(C)C)cc2)N3)cc1C (stereo not given) | 54.3% (inactive)
19 | O=C(Nc1cccc2c(O)c(N=Nc3ccc(S(=O)(=O)Nc4nccs4)cc3)cc(N=Nc3ccc(S(=O)(=O)Nc4nccs4)cc3)c12)C(Cl)Cl | 87.3% (inactive)
20 | CNS(=O)(=O)c1n[nH]nc1-c1cc(C(C)(C)C)c(O)c(C(C)(C)C)c1 | 101% (inactive)

Row | Compound | growth
21 | O=[N+]([O-])c1ccc(N2c3ccncc3Sc3ccncc32)cc1 | 114% (inactive)
22 | CCCCc1ccc(Nc2ccc(Nc3ccc(CCCC)cc3S(=O)(=O)O)c3c2C(=O)c2ccccc2C3=O)c(S(=O)(=O)O)c1 | 94% (inactive)
23 | O=S(=O)(Nc1cccc(Cl)c1)c1ccc(-c2cnc(C3CC3)o2)cc1 | 26.6% (inactive)
24 | O=C(c1ccc(Nc2nccc(NCCCCNc3ccnc4cc(Cl)ccc34)n2)cc1)N1CCCCC1 | 97.6% (inactive)
25 | CC(C)(C)c1ccc(/C=C/C(=O)Nc2ccc(O)cc2)cc1 | 66.6% (inactive)
26 | O=C(COc1ccc(/C=C2\Oc3ccccc3C2=O)cc1)Nc1nc2c(s1)CCCC2 | -13.9% (active)
27 | COc1cc(-c2nn(-c3ccccc3)cc2-c2ccnc(NCCNS(=O)(=O)c3ccc(Cl)cc3)n2)ccc1Cl | 16.6% (inactive)
28 | N#C/C(=C\c1ccc(Br)cc1)n1nnc2cc(F)c(F)cc21 | 22.2% (inactive)
29 | O=c1c2cc(F)ccc2sc2c(NCCCN3CCCC3)nc3ccccc3c12 | 70.6% (inactive)
30 | CC1=C([Se]CC(OC(=O)CC[Se]c2ccccc2)C(=O)NCCCCCC(=O)OCc2ccccc2)C(=O)c2ccccc2C1=O (stereo not given) | 39.9% (inactive)
31 | CCCCCCCCCOc1c(OC)cc(C2CC(=O)Nc3c2c(C)nn3-c2nc3ccccc3[nH]2)cc1OC (stereo not given) | -16.7% (active)
32 | COc1ccc(OC)c(-c2c(C#N)c(-c3ccc(Cl)cc3)nc3c2c(-c2ccccc2)nn3-c2ccccc2)c1 | 101% (inactive)
33 | Fc1ccc(CNc2c3ccccc3nc3ccccc23)cc1F | 68.2% (inactive)
34 | O=C(CSc1nnc(-c2ccc(NC(=O)c3cccnc3)cc2)o1)Nc1cccc(Br)c1 | 109% (inactive)
35 | COc1ccc(N2CCN(c3nc(-c4cc(OC)c(OC)c(OC)c4)nc4ccccc34)CC2)cc1 | 39.9% (inactive)
36 | N#Cc1c2c(nn(-c3ccccc3)c1=O)C(O)=C([N+](=O)[O-])C(c1ccccc1)C2 (stereo not given) | 91.9% (inactive)
37 | COc1ccc(C2CC(c3cccc(OC)c3)=NN2C(=O)c2cc(OC)c(OC)c(OC)c2)cc1 (stereo not given) | 39.5% (inactive)
38 | COC(=O)[C@]12CC[C@@H](C)[C@H](C)[C@@H]1C1=CC[C@@H]3[C@@]4(C)C(C=O)=C[C@@](C)(CO)[C@@H]4[C@H](O)C[C@@]3(C)[C@]1(C)CC2 | -15.6% (active)
39 | CN(C)CC1=NC2SC=C(c3ccccc3)C2C(=O)N1CC#N (stereo not given) | 118% (inactive)
40 | N#CC1=C(/N=C/c2ccccc2)Oc2c(ccc3ccccc23)C1c1ccccc1 (stereo not given) | 4.18% (active)
